In all, about 350,000 compounds went through this assay and about 2,300 (0.66%) were called active.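 Rule for the calls: active = mean inhibition of at least 50% after viability correction, with every replicate also passing that limit; inconclusive = mean reaches 50% but only one of two replicates passes; inactive = the rest.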 For the sample, actives were picked, then their nearest neighbours and some compounds at random.
experiment: blockers of EWS/Fli transcriptional output – A673 cells, NR0B1 luciferase, luminescence, MLPCN library, primary screen (AID 651661); conditions: A673 NR0B1-luciferase reporter, viability-normalised; at 12.6 µM; hits give high values;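 note: firefly luciferase signal divided by Alamar Blue viability fluorescence both relative to DMSO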

Row | Structure (SMILES) | inhibition
1 | COc1ccc(-c2cc(NC(C)=O)c3ncc(-c4cc(OC)c(OC)c(OC)c4)n3c2)cn1 | 64.5% (active)
2 | COC(=O)C[C@@H]1CC[C@@H]2[C@H](COc3ccc(NC(=O)c4cccc(F)c4)cc3C(=O)N2C)O1 | 61.7% (active)
3 | CCC(C)Cn1c(O)cc2nn(-c3nc4ccccc4s3)c(=O)c-2c1C (stereo not drawn) | 64.5% (active)
4 | Cc1ccc(C(=O)Nc2nc3ccc(Cl)cc3s2)o1 | -92.8% (inactive)
5 | COc1cccc(S(=O)(=O)N2C[C@@H](O)COC[C@@H]3O[C@H](CC(=O)N4CCN(C)CC4)CC[C@H]32)c1 | 2.56% (inactive)
6 | C/C=C/c1ccc(C2[C@H]3CNC[C@@H]2N3Cc2cccc(F)c2)cc1 (stereo partly drawn) | 4.29% (inactive)
7 | CN1CCN(C(=O)C[C@H]2CC[C@H]3[C@H](COc4ccc(NC(=O)C5CC5)cc4C(=O)N3C)O2)CC1 | 0.362% (inactive)
8 | C[C@@H]1CN([C@H](C)CO)C(=O)Cc2cc(NC(=O)C3CCCCC3)ccc2O[C@H]1CN(C)S(=O)(=O)c1ccc(Cl)cc1 | 4.11% (inactive)
9 | CCOC(=O)c1c(NC(=O)CSc2nccc(=O)[nH]2)sc(C)c1C | 1.69% (inactive)
10 | Clc1ccc2nc(-c3ccccc3)nc(C(Cl)Cl)c2c1 | 68.5% (active)
11 | CO[C@H]1CN(C)C(=O)c2ccc(NS(=O)(=O)c3ccccc3)cc2OC[C@H](C)N(Cc2nccs2)C[C@@H]1C | 3.5% (inactive)
12 | CCNC(=O)Nc1ccc2c(c1)C(=O)N(C)[C@H]1CC[C@@H](CC(=O)N[C@H](C)c3ccccc3)O[C@@H]1CO2 | 0.627% (inactive)
13 | O=C(C[C@H]1C[C@H]2c3cc(NC(=O)c4ccc5c(c4)OCO5)ccc3O[C@H]2[C@@H](CO)O1)NCc1cccc(F)c1 | -0.435% (inactive)
14 | O=C(c1ccc(F)cc1)N1CC(=O)N2[C@H](C1)[C@@H](c1ccc(C#CC3CC3)cc1)[C@@H]2CO | -6.65% (inactive)
15 | COc1ccc(/C=C/c2noc(-c3ccccc3OC(C)=O)n2)cc1 | 6.55% (inactive)
16 | O=C(/C=C/Sc1ncn[nH]1)c1ccc(Cl)cc1 | 67% (active)
17 | CN1c2ccc(-c3cccc(F)c3)cc2[C@H]2[C@H](CCN2C(=O)c2cccc(F)c2)[C@H]1CO | -3.71% (inactive)
18 | C[C@@H]1CCCCO[C@H](CN(C)CC2CCCCC2)[C@H](C)CN([C@H](C)CO)C(=O)c2cc(NS(=O)(=O)c3ccc(F)cc3)ccc2O1 | 24.8% (inactive)
19 | O=C(C[C@H]1C[C@@H]2c3cc(NC(=O)C4CCOCC4)ccc3O[C@@H]2[C@H](CO)O1)NCC1CC1 | 2.22% (inactive)
20 | CC(C)C#Cc1ccc([C@H]2[C@@H](CO)N3CCCCN(C(=O)Nc4ccccc4)C[C@H]23)cc1 | 1.61% (inactive)
21 | C[C@@H]1CN([C@@H](C)CO)C(=O)c2cc(NS(=O)(=O)c3cn(C)cn3)ccc2O[C@@H](C)CCCCO[C@@H]1CN(C)Cc1ccncc1 | 4.01% (inactive)
22 | Nc1c(C(=O)Nc2ccc3c(c2)OCCO3)nnn1Cc1ccccc1 | -100% (inactive)
23 | COc1ccccc1S(=O)(=O)N[C@@H]1CC[C@H](CCn2cc(C3CCCC3)nn2)O[C@H]1CO | -6.51% (inactive)
24 | C[C@H]1CN([C@@H](C)CO)C(=O)c2c(c3ccccc3n2C)-c2ccccc2CO[C@H]1CN(C)C(=O)Nc1ccc(F)cc1 | -3.34% (inactive)

Row | Structure (SMILES) | inhibition
25 | CC(=O)N(CN1C(=O)C2C3C=CC(C3)C2C1=O)c1cccc(Cl)c1 (stereo not drawn) | -2.77% (inactive)
26 | COc1ccccc1-n1ccnc1SCC(=O)NC(C)(C)C | 0.699% (inactive)
27 | O=C(CCl)Nc1ccc(Sc2ccc(NC(=O)CCl)cc2)cc1 | 66.1% (active)
28 | O=C1CN(S(=O)(=O)c2ccccc2)C[C@H]2[C@H](c3ccc(C#CCc4ccccc4)cc3)[C@@H](CO)N12 | -2.75% (inactive)
29 | COc1cccc(C(=O)Nc2ccc3c(c2)C(=O)N(C)C[C@@H](OC)[C@H](C)CN(C(=O)C2CCOCC2)[C@H](C)CO3)c1 | -12.9% (inactive)
30 | C[C@H](CO)N1C[C@H](C)[C@H](CN(C)Cc2ccc(C(=O)Nc3ccccc3N)cc2)Oc2ccc(NS(C)(=O)=O)cc2C1=O | 27% (inactive)
31 | C[C@@H]1CN([C@H](C)CO)C(=O)c2cccc(NS(=O)(=O)c3cn(C)cn3)c2O[C@H]1CN(C)S(=O)(=O)c1ccc(Cl)cc1 | 1.45% (inactive)
32 | CC(=O)Nc1ccc(S(=O)(=O)Nc2ccc(N3CCCCC3)cc2)cc1 | 63.2% (active)
33 | COCC(=O)Nc1ccc2c(c1)OC[C@H](C)NC[C@H](C)[C@H](OC)CN(C)C2=O | -2.88% (inactive)
34 | CC(=O)Nc1ccc(S(=O)(=O)Nc2ccc(-c3ccc4nnc(C)n4n3)cc2)cc1 | 18.6% (inactive)
35 | CN(C)CC#Cc1ccc([C@@H]2[C@H](CO)N3CCCCN(C(=O)Nc4ccc(F)cc4)C[C@@H]23)cc1 | -2.85% (inactive)
36 | CCOC(=O)c1c(C)[nH]c(C(=O)OCC(=O)c2ccc(OC)cc2OC)c1C | -15.3% (inactive)
37 | C[C@@H]1CCCCO[C@@H](CN(C)C(=O)Nc2ccc3c(c2)OCO3)[C@H](C)CN([C@H](C)CO)C(=O)c2cc(NC(=O)CCCN(C)C)ccc2O1 | -6.47% (inactive)
38 | Cn1cnc(S(=O)(=O)N2CC[C@@H]3[C@H]2c2cc(C#Cc4cccc(F)c4)ccc2N[C@@H]3CO)c1 | 0.925% (inactive)
39 | Cc1cc(C)cc(NS(=O)(=O)Cc2ccccc2)c1 | -2.06% (inactive)
40 | C[C@@H]1CCCCO[C@H](CN(C)CC2CCCCC2)[C@H](C)CN([C@H](C)CO)C(=O)c2cc(NC(=O)Nc3ccc(F)cc3)ccc2O1 | -1.9% (inactive)
41 | Cc1ccc2nc(-c3ccncc3)cc(C(=O)Nc3ccc4c(c3)OCCO4)c2c1 | 57.8% (active)
42 | CO[C@H]1CN(C)C(=O)c2cc(NC(=O)c3cnccn3)ccc2OC[C@@H](C)N(CC2CC2)C[C@@H]1C | -6.87% (inactive)
43 | CCC(=O)N1CC(=O)N2[C@@H](CO)[C@H](c3ccc(C#CC4CCCC4)cc3)[C@@H]2C1 | 56.6% (active)
44 | COc1ccc2c3c(n(C)c2c1)[C@@H](CO)N(C(=O)c1ccccn1)CC31CN(C)C1 | 2.95% (inactive)
45 | COC(=O)CC1=NN(c2ccccc2)C(=O)C1 | 2.41% (inactive)
46 | O=C(NC[C@H]1CC[C@H]2[C@H](CN2Cc2cccc(Cl)c2)O1)C1CC1 | 5.25% (inactive)
47 | O=C(C[C@@H]1C=C[C@@H](NS(=O)(=O)c2ccccc2)[C@H](CO)O1)N1CCN(c2ccccc2)CC1 | 2.46% (inactive)
48 | CCCNC(=O)N1C[C@@H](C)[C@@H](OC)CN(C)C(=O)c2ccc(NC(=O)C3CCC3)cc2OC[C@@H]1C | -1.5% (inactive)
